Compounds with a hit are over-represented: about 4.8% of the library has one in this group of screens.
USP2a block: qHTS Assay for Inhibitors of Ubiquitin-specific Protease USP2a Using CHOP2 as the Reporter; Ubiquitin carboxyl-terminal hydrolase 2 (Homo sapiens), O75604; Potency, µM (series often up to 38.3 µM), without a hit: top-dose activity change, negative = inhibition, hits mostly inhibitors; USP2 core, Ub-CHOP2 coupled fluorogenic reporter, 485/531; AID 463254, 2010; 0.01% of 330,000 active;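 also: potency is read from the fitted curve at half-maximal effect; plate controls were DMSO wells for no effect and full inhibition by NEM control for full effect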
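Cell-free coupled assay: 10nM USP2 core preincubated 30min RT with compound in Tris-HCl pH 8.0/CaCl2/CHAPS buffer, then 25nM Ub-CHOP2 and 25nM reporter substrate; fluorescence (Ex 485/Em 531) read after 60min RT, normalized to NEM inhibition, concentration-response curves fitted.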
USP1-UAF1 inh: Inhibitors of USP1/UAF1: Primary Screen; 0.23% of 390,000 active; recombinant USP1/UAF1, Ub-Rhodamine cleavage fluorescence; Ubiquitin carboxyl-terminal hydrolase 1 (Homo sapiens), O94782; Potency, µM (doses to about 57.1 µM), for inactives: top-dose activity change, negative = inhibition, hits mostly inhibitors; AID 743255, 2014; also: potency is read from the fitted curve at half-maximal effect; % is scaled to controls: 0 for no effect and ±100 for the full control effect; nearly all actives have a fitted effect of over 60% in size
Target sequence (O94782 whole entry, looked up): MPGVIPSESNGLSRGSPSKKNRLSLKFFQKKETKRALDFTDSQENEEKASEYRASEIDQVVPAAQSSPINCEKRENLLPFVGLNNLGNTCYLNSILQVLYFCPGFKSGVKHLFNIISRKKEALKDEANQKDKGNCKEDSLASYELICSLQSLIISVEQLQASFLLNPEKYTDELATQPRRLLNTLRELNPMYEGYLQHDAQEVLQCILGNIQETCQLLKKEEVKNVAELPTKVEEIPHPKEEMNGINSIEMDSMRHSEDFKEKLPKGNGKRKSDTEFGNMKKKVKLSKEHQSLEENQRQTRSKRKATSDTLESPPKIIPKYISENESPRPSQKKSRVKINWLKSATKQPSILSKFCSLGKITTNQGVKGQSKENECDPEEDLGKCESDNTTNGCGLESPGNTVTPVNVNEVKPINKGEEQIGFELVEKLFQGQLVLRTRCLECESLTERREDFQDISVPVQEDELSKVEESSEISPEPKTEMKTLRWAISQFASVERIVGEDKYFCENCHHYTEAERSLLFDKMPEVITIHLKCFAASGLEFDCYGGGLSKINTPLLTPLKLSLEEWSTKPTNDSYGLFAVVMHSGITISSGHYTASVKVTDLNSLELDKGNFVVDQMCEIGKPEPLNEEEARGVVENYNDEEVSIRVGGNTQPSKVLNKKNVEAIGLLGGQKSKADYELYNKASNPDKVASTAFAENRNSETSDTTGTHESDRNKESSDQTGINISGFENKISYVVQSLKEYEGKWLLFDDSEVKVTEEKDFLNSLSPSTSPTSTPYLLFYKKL
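USP1/UAF1 complex at 1 nM was preincubated with compound for 15 min at room temperature, then Ub-Rho substrate (150nM final) was added. Fluorescence (480/540 nm) was read kinetically, 6 reads every 60 seconds.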
ATXN viability: Viability Counterscreen for Primary qHTS for Inhibitors of ATXN expression; S2 cells (HEK-293 line with an ATXN2-luciferase reporter) viability, CellTiter-Fluor protease fluorescence, 24 h; Potency, µM (series often up to 56.7 µM), hits mostly cytotoxic; 0.49% of 400,000 active; also: potency is read from the fitted curve at half-maximal effect; nearly all actives have a fitted effect of over 40% in size
IL-1B inflam inh: qHTS for Inhibitors of Inflammasome Signaling: IL-1-beta AlphaLISA Primary Screen. THP-1 LPS/ATP IL-1B secretion, AlphaLISA, 16 h; stronger effect = lower value. activity change, % at 57.5 µM. 4.7% of 360,000 active; in the data active = activity change below about -50%; inconclusive = mostly about -30% to -49%; also: % is scaled to controls: 0 for no effect and ±100 for the full control effect
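Secreted IL-1B measured by AlphaLISA bead assay after 16 h compound exposure of THP-1 cells; compounds (final up to 57.5 uM) added 1 h before LPS (250 ng/mL) and ATP (1.25 mM) stimulation; lower signal means less secretion.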
ATXN2 expr inh: Primary qHTS for Inhibitors of ATXN expression; AID 1745845, 2022; HEK-293 ATXN2-luciferase reporter, luminescence, 24 h; Potency, µM (highest dose often 57 µM), inactives show top-dose activity change, negative = inhibition, most hits filed as inhibitors; 0.72% of 360,000 active; also: potency is read from the fitted curve at half-maximal effect; % is scaled to controls: 0 for no effect and ±100 for the full control effect; nearly all actives have a fitted effect of over 55% in size
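qHTS (up to 57 uM final) was run with 24 h compound exposure of reporter cells at 37 °C. Each well was multiplexed: SteadyGlo luminescence measured ATXN2-luciferase expression after a fluorogenic Gly-Phe-AFC viability readout (25 uM final).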
Numbers without * were called inactive; i = inactive; ? = inconclusive; / = no result given. Unless noted, calls follow the shape of the dose curve; as a rule, active = well fitted curve in the direction sought with a large enough effect; inconclusive = small, poorly fitted or top-dose-only effect, or another doubt; inactive = no such curve, though single readings can be large; an effect the other way counts as inactive or inconclusive.

SMILES	USP2a block	USP1-UAF1 inh	ATXN viability	IL-1B inflam inh	ATXN2 expr inh
c1ccc(CSc2ncnc3sccc23)cc1	-2%	0%	i	0	17%
C=CCn1c(C)cc(-c2csc(NCC)n2)c1C	6%	-17%	?	-55*	?
O=[N+]([O-])c1ccc(NNC(=S)Nc2ccc(F)cc2)cc1	2%	-11%	?	-59*	?
COc1ccc(CN2CCN(C(C)=O)CC2)cc1OC1CCN(C(=O)c2ccc3ccccc3n2)CC1	/	/	i	/	/
O=C(O)c1cccc(C(=O)Nc2cccc(NC(=O)C3CCCO3)c2)c1 (centres undefined)	3%	-19%	i	-3	?
O=C(CSc1nc2nn(-c3ccccc3)c(=O)c-2c2n1CCCCC2)Nc1ccc(F)cc1F	-1%	-1%	i	-56*	-1%
CC1CCN(C(=O)CN2C(=O)C(=O)N(C)C2=O)c2ccccc2S1 (centres undefined)	-1%	-15%	i	-1	2%
Cn1cnnc1SCCOc1ccc(Cl)cc1	2%	-26%	i	-80*	-13%
Cc1c(C(=O)N2CCCCC2C)sc2ncnc(N3CCc4ccccc4C3)c12 (centres undefined)	-1%	-22%	i	-97*	-18%
C[C@@]12CC[C@@H]3c4ccc(O)cc4CC[C@H]3[C@H]1C[C@@H](O)[C@H]2O	/	/	i	/	/
COc1cc(-n2c(C)nc3ncn(-c4ccccc4)c3c2=O)cc(OC)c1OC	/	-8%	i	23	/
CC1N=C(SCC(=O)c2ccc(F)cc2)N2C(C)N=C(SCC(=O)c3ccc(F)cc3)N12 (centres undefined)	/	-9%	i	28	/
C=CC[C@@H](Cc1ccc(F)cc1)C(=O)OC[C@@H]1CCCN1C(=O)[C@@H](CC=C)CC(=O)N(CCO)Cc1ccccc1	-1%	-16%	?	?	-31%
N#Cc1c(NCCCO)nc(-c2ccccc2)c2c1CCCC2	5%	-22%	i	14	2%
CO/N=C(/C(=O)N[C@@H]1C(=O)N2C(C(=O)[O-])=C(C[n+]3ccn4ncccc43)CS[C@H]12)c1nsc(N)n1	/	/	i	/	7%
COc1ccc(N(C)S(=O)(=O)c2cccc(C(=O)Nc3nc4ccccc4[nH]3)c2)cc1	7%	-14%	?	?	-29%
Cc1ccc(CCNC(=O)C(NS(=O)(=O)c2ccc3c(c2)oc(=O)n3C)C(C)C)cc1 (centres undefined)	/	-1%	i	/	1%
Cc1cc(OCC(O)CNC(C)c2ccccc2)ccc1C(C)C (centres undefined)	-4%	-9%	?	-91*	-13%
Cc1ccc(C)c(CSc2nc(-c3ccccc3F)nc3c2Cc2c(CO)cnc(C)c2O3)c1	/	-4%	i	/	9%
Cc1ccc(NC(=O)Cn2ccn(-c3ccc(F)c(F)c3)c(=O)c2=O)cc1C	/	13%	/	/	/
CCOc1ccc(NC(=O)Nc2cccn(Cc3ccccc3)c2=O)cc1	-5%	-3%	?	-74*	-13%
Cc1cc(N2CCN(C)CC2)nc2ccc(NC(=S)NCCC(C)C)cc12	4%	-9%	?	-6	/
N#Cc1cc(NC(=O)C(=O)O)c(Cl)c(NC(=O)C(=O)O)c1	/	/	i	/	18%
O=C(Cc1csc(-c2ccccc2)n1)Nc1ccc(C(F)(F)F)cc1	1%	-2%	i	10	-20%
Cc1ccc(C)c(S(=O)(=O)NCc2ccc(C(=O)N3CCN(c4ccccc4)CC3)cc2)c1	3%	-7%	i	-63*	-8%
SMILES	USP2a block	USP1-UAF1 inh	ATXN viability	IL-1B inflam inh	ATXN2 expr inh
CCCN(CCC)CCCNC(=O)Cn1ncc2c3ccccc3n(Cc3ccccc3F)c2c1=O	/	-25%	14µM*	/	?
COc1ccc(CN2CSC(=S)N(Cc3ccccc3)C2)cc1	2%	-3%	7.1µM*	-3	/
O=C(Nc1ccc2c(c1)CCCN2C(=O)c1cccs1)c1ccc(F)c(F)c1	/	-22%	25µM*	/	?
CCOC(=O)c1[nH]c2ccc(Br)cc2c1NC(=O)CCN1CCC(C(=O)OCC)CC1	-1%	-21%	i	-64*	0%
COc1ccc2c(c1)c1ccc3c(c1n2C)C(=O)C=CC3=O	4%	-19%	i	-6	/
CCc1cc(C(=O)N2CCOc3ccc(CN4CCN(Cc5ccccn5)CC4)cc3C2)no1	/	/	i	/	/

Source: PubChem (National Center for Advancing Translational Sciences (NCATS))
